# Data published in paper PMC7862700, “An all-to-all approach to the identification of sequence-specific readers for epigenetic DNA modifications on cytosine”.
# Assays:
# Test in all cases: DAPPL (digital affinity profiling via proximity ligation, sequencing); 10 mM Tris-HCl pH 7.5, 50 mM NaCl, 1 mM DTT, 4% glycerol, room temperature, 30 min; GST-TFs on glutathione beads, 16-mer random dsDNA library, 0.1% formaldehyde crosslink after washing; high values mean tight binding
# [1] = biological target: T1, FEV (Homo sapiens, UniProt Q99581 1-238); conditions: protein: recombinant; tags: N-terminal GST; dsDNA, one strand shown
# T1 sequence: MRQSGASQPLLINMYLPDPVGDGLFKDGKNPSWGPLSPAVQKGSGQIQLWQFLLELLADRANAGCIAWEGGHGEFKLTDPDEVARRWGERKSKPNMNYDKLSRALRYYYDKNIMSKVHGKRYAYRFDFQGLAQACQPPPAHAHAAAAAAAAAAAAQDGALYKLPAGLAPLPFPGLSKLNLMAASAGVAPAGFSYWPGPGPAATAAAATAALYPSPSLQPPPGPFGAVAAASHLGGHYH
# Method in brief: (§1)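 Binding signal is given per hexamer as its read frequency for a factor divided by its frequency in the tag-only sample. GST-fused human transcription factors were expressed in yeast, captured on glutathione beads, barcoded with DNA and pooled with that sample, then incubated with 200 nmole of a 16-mer random double-stranded DNA library in Tris/NaCl/DTT/glycerol buffer for 30 min at room temperature. The pools were then washed, crosslinked, proximity-ligated, amplified by PCR and sequenced on an Illumina NextSeq500.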
# [2] = biological target: ETV5 (Homo sapiens, UniProt P41161 1-510); conditions: protein: recombinant; tags: N-terminal GST; dsDNA, one strand shown
# Sequence of ETV5 (P41161 whole entry): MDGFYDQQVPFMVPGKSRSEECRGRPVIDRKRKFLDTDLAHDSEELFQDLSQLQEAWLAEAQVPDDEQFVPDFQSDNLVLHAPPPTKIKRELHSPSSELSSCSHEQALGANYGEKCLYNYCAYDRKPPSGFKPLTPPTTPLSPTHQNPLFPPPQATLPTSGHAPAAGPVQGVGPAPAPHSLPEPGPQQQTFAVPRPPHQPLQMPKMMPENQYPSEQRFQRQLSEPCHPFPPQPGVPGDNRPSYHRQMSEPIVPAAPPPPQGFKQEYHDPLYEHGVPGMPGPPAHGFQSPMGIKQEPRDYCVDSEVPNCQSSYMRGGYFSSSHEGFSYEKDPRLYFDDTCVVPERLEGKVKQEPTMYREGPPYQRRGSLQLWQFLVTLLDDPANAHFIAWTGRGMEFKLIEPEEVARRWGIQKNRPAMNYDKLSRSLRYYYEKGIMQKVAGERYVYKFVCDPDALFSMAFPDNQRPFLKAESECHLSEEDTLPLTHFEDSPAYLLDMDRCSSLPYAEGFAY
# Method in brief: as §1
# [3] = biological target: HSF1 (Homo sapiens, UniProt Q00613 1-529); conditions: protein: recombinant; tags: N-terminal GST; chain copies: 3; dsDNA, one strand shown
# Sequence of HSF1 (Q00613 whole entry): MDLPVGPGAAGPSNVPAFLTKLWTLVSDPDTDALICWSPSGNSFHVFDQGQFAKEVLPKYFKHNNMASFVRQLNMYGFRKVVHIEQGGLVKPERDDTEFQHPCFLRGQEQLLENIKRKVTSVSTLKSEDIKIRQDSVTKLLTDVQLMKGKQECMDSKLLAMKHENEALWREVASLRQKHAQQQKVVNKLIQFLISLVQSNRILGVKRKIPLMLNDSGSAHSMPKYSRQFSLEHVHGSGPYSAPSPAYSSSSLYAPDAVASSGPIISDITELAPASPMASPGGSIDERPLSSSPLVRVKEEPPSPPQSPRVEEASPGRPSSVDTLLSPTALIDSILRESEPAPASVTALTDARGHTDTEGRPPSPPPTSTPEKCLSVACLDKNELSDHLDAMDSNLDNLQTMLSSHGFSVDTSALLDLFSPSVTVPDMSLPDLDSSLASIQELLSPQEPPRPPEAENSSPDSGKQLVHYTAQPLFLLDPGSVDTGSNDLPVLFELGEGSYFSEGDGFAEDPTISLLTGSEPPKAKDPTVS
# Method in brief: as §1
# [4] = biological target: T2, SPIC (Homo sapiens, UniProt Q8N5J4 1-248); conditions: protein: recombinant; tags: N-terminal GST; dsDNA, one strand shown
# T2 sequence: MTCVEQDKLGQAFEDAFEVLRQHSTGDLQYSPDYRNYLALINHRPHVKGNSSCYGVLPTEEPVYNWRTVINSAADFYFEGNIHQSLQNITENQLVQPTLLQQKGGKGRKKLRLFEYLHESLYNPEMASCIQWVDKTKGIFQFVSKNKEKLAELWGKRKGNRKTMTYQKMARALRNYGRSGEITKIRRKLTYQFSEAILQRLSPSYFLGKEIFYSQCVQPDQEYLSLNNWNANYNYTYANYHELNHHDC
# Method in brief: as §1
# [5] = biological target: ELF4 (Homo sapiens, UniProt Q99607 1-663); conditions: protein: recombinant; tags: N-terminal GST; dsDNA, one strand shown
# Sequence of ELF4 (Q99607 whole entry): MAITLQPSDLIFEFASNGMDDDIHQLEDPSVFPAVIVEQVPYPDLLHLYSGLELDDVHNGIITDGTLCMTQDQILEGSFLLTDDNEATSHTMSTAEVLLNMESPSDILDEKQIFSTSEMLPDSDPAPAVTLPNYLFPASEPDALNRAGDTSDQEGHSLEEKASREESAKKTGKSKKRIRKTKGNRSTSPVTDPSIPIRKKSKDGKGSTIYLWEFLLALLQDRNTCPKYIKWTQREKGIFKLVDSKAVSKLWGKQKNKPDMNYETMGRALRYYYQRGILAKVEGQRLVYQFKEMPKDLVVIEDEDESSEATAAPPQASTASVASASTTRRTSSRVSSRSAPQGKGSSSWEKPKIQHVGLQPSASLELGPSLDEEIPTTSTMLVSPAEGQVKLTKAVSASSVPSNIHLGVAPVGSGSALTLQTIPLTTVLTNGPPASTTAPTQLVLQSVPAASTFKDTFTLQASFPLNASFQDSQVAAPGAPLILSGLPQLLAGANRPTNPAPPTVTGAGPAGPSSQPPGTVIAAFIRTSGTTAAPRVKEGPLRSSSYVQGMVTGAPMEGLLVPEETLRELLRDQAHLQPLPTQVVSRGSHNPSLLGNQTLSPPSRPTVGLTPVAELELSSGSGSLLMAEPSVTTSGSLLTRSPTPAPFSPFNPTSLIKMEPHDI
# Method in brief: as §1
# [6] = biological target: T3, ELK4 (Homo sapiens, UniProt P28324-2 1-405); conditions: protein: recombinant; tags: N-terminal GST; dsDNA, one strand shown
# T3 sequence: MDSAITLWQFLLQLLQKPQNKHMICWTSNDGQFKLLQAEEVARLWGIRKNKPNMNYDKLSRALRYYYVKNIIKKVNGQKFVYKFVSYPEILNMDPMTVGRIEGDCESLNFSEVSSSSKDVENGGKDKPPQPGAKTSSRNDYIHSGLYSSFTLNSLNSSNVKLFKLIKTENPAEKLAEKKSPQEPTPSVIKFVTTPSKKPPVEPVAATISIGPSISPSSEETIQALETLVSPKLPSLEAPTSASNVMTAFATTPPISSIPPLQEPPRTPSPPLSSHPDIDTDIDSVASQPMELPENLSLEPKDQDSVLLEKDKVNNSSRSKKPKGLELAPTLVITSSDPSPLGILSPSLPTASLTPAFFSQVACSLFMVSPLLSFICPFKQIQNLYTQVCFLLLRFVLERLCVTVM
# Method in brief: as §1
# [7] = biological target: T4, ETV2 (Homo sapiens, UniProt O00321 1-342); conditions: protein: recombinant; tags: N-terminal GST; dsDNA, one strand shown
# T4 sequence: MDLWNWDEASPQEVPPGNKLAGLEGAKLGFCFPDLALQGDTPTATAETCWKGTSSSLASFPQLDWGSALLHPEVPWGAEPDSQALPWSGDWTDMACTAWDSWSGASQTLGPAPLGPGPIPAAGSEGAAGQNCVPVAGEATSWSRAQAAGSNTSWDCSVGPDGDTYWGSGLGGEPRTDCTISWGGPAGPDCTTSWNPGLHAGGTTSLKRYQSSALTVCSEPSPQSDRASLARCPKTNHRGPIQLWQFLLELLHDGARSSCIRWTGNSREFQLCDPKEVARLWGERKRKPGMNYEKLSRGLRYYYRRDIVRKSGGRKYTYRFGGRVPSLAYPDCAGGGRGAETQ
# Method in brief: as §1
# [8] = biological target: T5, ELF3 (Homo sapiens, UniProt P78545 1-371); conditions: protein: recombinant; tags: N-terminal GST; dsDNA, one strand shown
# T5 sequence: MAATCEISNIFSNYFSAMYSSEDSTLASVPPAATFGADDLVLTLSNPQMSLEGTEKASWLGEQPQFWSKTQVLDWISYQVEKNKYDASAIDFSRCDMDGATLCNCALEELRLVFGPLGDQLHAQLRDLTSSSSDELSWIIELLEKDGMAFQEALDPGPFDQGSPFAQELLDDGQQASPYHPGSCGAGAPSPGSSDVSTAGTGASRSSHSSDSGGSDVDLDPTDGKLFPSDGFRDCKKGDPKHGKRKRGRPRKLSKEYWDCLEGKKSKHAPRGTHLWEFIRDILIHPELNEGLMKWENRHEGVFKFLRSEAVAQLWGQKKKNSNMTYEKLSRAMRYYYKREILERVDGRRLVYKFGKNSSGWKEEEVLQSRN
# Method in brief: as §1
# [9] = biological target: CRX (Homo sapiens, UniProt O43186 1-299); conditions: protein: recombinant; tags: N-terminal GST; dsDNA, one strand shown
# Sequence of CRX (O43186 whole entry): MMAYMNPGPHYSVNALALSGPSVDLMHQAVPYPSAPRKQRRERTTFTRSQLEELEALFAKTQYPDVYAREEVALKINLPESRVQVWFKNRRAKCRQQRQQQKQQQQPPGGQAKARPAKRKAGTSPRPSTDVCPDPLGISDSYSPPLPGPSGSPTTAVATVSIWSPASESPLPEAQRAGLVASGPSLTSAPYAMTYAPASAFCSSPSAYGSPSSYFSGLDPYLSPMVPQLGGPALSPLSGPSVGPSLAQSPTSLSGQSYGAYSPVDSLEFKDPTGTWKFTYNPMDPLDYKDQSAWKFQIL
# Method in brief: as §1
# [10] = biological target: ETV1 (Homo sapiens, UniProt P50549 1-477); conditions: protein: recombinant; tags: N-terminal GST; dsDNA, one strand shown
# Sequence of ETV1 (P50549 whole entry): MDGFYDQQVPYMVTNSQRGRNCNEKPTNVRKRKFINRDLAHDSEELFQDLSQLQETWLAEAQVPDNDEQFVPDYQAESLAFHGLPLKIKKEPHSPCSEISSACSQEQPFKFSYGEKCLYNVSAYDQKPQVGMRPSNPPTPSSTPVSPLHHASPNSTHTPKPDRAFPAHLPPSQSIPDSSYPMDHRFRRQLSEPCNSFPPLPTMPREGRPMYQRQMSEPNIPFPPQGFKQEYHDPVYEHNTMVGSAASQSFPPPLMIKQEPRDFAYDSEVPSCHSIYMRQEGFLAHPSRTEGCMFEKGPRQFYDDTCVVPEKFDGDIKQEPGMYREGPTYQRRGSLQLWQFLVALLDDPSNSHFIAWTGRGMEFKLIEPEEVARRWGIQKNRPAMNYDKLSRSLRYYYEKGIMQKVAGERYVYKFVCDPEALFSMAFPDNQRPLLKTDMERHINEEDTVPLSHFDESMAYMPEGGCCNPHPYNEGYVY
# Method in brief: as §1
sequence,measurement,setting,value
CGATTG,binding signal,[1],"1.12 fold enrichment (6-mer frequency, TF over GST control)"
same,binding signal,[2],"1.18 fold enrichment (6-mer frequency, TF over GST control)"
same,binding signal,[3],"1.21 fold enrichment (6-mer frequency, TF over GST control)"
same,binding signal,[4],"1.08 fold enrichment (6-mer frequency, TF over GST control)"
same,binding signal,[5],"1.28 fold enrichment (6-mer frequency, TF over GST control)"
same,binding signal,[6],"1.34 fold enrichment (6-mer frequency, TF over GST control)"
same,binding signal,[7],"1.08 fold enrichment (6-mer frequency, TF over GST control)"
same,binding signal,[8],"1.14 fold enrichment (6-mer frequency, TF over GST control)"
same,binding signal,[9],"1.16 fold enrichment (6-mer frequency, TF over GST control)"
same,binding signal,[10],"1.16 fold enrichment (6-mer frequency, TF over GST control)"
